From PubChem BioAssay
Calls of active or inactive are those of the source. The rule behind the calls is not given here.

Biological target: Pantothenate synthetase (Mycobacterium tuberculosis (strain ATCC 25618 / H37Rv)) (UniProt P9WIL5)
Assay: Coupled enzyme confirmation of inhibitors against recombinant Mtb PanC (AID 375);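 note: 0% = full reaction with vehicle and 100% = no enzyme background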
Conditions: coupled enzyme assay; at 10 µM, hits give high values

Chain of Pantothenate synthetase (Mycobacterium tuberculosis (strain ATCC 25618 / H37Rv)) (P9WIL5 whole entry, looked up): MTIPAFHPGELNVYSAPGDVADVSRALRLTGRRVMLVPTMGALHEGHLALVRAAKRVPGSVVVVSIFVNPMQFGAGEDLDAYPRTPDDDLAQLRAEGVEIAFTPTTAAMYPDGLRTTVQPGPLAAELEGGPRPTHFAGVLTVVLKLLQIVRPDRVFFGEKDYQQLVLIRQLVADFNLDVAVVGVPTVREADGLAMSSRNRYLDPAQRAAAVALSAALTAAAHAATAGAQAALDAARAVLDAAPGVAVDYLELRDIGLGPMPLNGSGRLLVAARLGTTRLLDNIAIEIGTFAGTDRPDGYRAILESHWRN

Row | SMILES | inhibition
1 | O=S1(=O)C=C(Sc2nnc(-c3ccccc3)o2)c2ccccc21 | 3% (inactive)
2 | CCCS(=O)(=O)N1CCN(C(=O)c2cccs2)CC1 | 0% (inactive)
3 | COC(=O)C1=C(C)Nc2ncnn2C1c1ccc(C)o1 (stereo not given) | 0% (inactive)
4 | COc1cccc(-c2nnc(SCC(N)=O)n2-c2ccc(Cl)cc2)c1 | 0% (inactive)
5 | CCN(C1CCCCC1)S(=O)(=O)c1ccc(OC)c(C)c1 | 0% (inactive)
6 | COc1cccc(-n2nnc3c(=O)n(Cc4cccc(F)c4)cnc32)c1 | 4% (inactive)
7 | Cc1nnc(SCC(=O)N2CCC(C(N)=O)CC2)s1 | 0% (inactive)
8 | CCOC(=O)Cc1nnc2c(Nc3ccc(C)cc3)nc3nonc3n12 | 1% (inactive)
9 | OC(CCN1CCCC1)(c1ccccc1)C1CCCCC1 (stereo not given) | 1% (inactive)
10 | C[C@H](NC(=O)OC(C)(C)C)C(=O)NCC1CCC(C(=O)O)CC1 (stereo not given in full) | 0% (inactive)
11 | CCOC(=O)c1ccc(NC(=O)Nc2ccn(C)n2)cc1 | 0% (inactive)
12 | CCOc1ccc2nc(SCC#N)c(C#N)cc2c1 | 0% (inactive)
13 | Cc1ccc(-n2nc(C)c3cc(C(=O)O)sc32)cc1 | 0% (inactive)
14 | O=C(NCCCNC(=O)c1ccccn1)c1ccccn1 | 12% (inactive)
15 | CC(C)C1N=C2c3ccccc3N=C(SCc3cc(=O)n4ccccc4n3)N2C1=O (stereo not given) | 6% (inactive)
16 | Cc1cc(NC(=O)COc2ncnc3sc(C)c(C)c23)no1 | 0% (inactive)
17 | COc1ccc(OC)c(C2=NOC(C(=O)Nc3c(C)n(C)n(-c4ccccc4)c3=O)C2)c1 (stereo not given) | 2% (inactive)
18 | COc1ccc(CNc2ccc(C(=O)O)cc2)cc1 | 0% (inactive)
19 | CCCc1ccccc1OCCNC(C)=O | 3% (inactive)
20 | FC(F)(F)c1cc(-c2ccco2)nc(N2CCOCC2)n1 | 2% (inactive)

Row | SMILES | inhibition
21 | O=C(CN1CCN(C2CCCCC2)CC1)Nc1ccccc1-c1ccccc1 | 6% (inactive)
22 | CCc1ccc(N2CC(C(=O)OCC(=O)Nc3cc(C)on3)CC2=O)cc1 (stereo not given) | 0% (inactive)
23 | CCn1c(SCC(=O)N2CCOCC2)nc2c(c1=O)SC(C)C2 (stereo not given) | 0% (inactive)
24 | CN(C)S(=O)(=O)N1CCN(c2cccc(Cl)c2)CC1 | 0% (inactive)
25 | Cc1ccc(-c2nnc(SC(C)C#N)n2N)cc1 (stereo not given) | 3% (inactive)
26 | Cc1cc(OCC(=O)N2CCCC2)cc(C)c1Cl | 2% (inactive)
27 | COc1cc(C(=O)NCC(=O)OCC(=O)c2ccc[nH]2)cc(OC)c1OC | 2% (inactive)
28 | CN(C)c1nc(N)nc(CSc2nnnn2-c2cccc3ccccc23)n1 | 0% (inactive)
29 | CC(=O)OCC(=O)[C@@]12OC3(CCCC3)O[C@@H]1C[C@H]1[C@@H]3CCC4=CC(=O)C=C[C@]4(C)[C@@]3(F)[C@@H](O)C[C@@]12C | 1% (inactive)
30 | CCOc1ccc(C(=O)OCc2nnc(-c3cccs3)o2)cc1OC | 0% (inactive)
31 | COCCNC(=O)NC(=O)COC(=O)Cc1ccc2c(c1)OCCO2 | 4% (inactive)
32 | O=C(CNC(=O)c1ccccc1C(=O)O)c1ccccc1 | 0% (inactive)
33 | Cc1csc(NC(=O)CCS(=O)(=O)c2ccc(Br)cc2)n1 | 2% (inactive)
34 | O=C(O)c1cc2c([nH]c1=O)CCCC2 | 8% (inactive)
35 | CCOC(=O)N1CCN(C(=O)c2cnn(-c3ccccc3)c2NC(=O)c2ccccc2F)CC1 | 0% (inactive)
36 | CCCCCCc1ccc(-c2ncc(N)cn2)cc1 | 0% (inactive)
37 | Cn1c(=O)c2c(nc(SCCCC#N)n2Cc2c(F)cccc2Cl)n(C)c1=O | 0% (inactive)
38 | Cc1onc(-c2c(Cl)cccc2Cl)c1C(=O)NCCCN1CCOCC1 | 1% (inactive)
39 | CCOC(=O)c1c(C)[nH]c(C(=O)COC(=O)c2ccc(F)c(S(=O)(=O)N3CCOCC3)c2)c1C | 4% (inactive)
40 | O=C1CCCC2=C1C(c1ccc(Br)cc1)c1c([nH]c(=S)[nH]c1=O)N2 (stereo not given) | 0% (inactive)
